In the library only some 2.4% were active in any assay of this set; here they are far more common.
AmpC inh no det = Promiscuous and Specific Inhibitors of AmpC Beta-Lactamase (assay without detergent) | P00811 | AmpC nitrocefin hydrolysis, absorbance 480 nm, no detergent | Potency, µM (highest dose often 28.7 µM), for the others: at the highest dose activity change, negative = inhibition | 71,000 compounds, 1.8% hits | AID 585, 2007; note: % of control where 0% means no effect
Target sequence (P00811 whole entry, looked up): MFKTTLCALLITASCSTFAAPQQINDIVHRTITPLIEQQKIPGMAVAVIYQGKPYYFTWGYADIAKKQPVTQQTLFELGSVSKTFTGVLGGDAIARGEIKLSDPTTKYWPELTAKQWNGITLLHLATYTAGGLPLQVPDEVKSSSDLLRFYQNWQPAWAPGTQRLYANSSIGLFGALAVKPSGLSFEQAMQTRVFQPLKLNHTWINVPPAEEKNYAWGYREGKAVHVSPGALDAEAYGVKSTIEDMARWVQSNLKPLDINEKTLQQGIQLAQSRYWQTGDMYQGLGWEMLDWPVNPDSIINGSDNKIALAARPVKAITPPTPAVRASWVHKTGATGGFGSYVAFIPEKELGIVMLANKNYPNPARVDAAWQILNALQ
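AmpC, 20 mM phosphate pH 7.0; 15 min cpd preinc, RT; start with nitrocefin (800 uM stock); A480 kinetic read, 20 s intervals, 4 min. No-enzyme wells = negative control.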
Anthrax LT inh = qHTS Assay for Anthrax Lethal Toxin Internalization; Potency, µM (top dose mostly 40 µM), inactives show top-dose activity change, negative = inhibition, hits mostly inhibitors; Cells, anthrax lethal toxin internalization, FRET ratio (460/530); 70,000 compounds, 0.67% hits; AID 912, 2007; note: % is set by controls: 0 for no effect and ±100 for the full control effect; nearly all actives have a fitted effect of over 50% in size
SmPrx2 inh = Schistosoma Mansoni Peroxiredoxins (Prx2); 65,000 compounds, 0.07% hits; Schistosoma mansoni peroxiredoxin 2 (Prx2); AID 448, 2006; S. mansoni Prx2 activity coupled to TGR/GSH (TGR is thioredoxin glutathione reductase), NADPH fluorescence loss, qHTS; Potency, µM
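Activity is read as the drop in NADPH fluorescence (365/450 nm), recorded every 30 sec for 8 min after H2O2 addition. Prx2 is coupled to TGR-driven NADPH oxidation through glutathione, in phosphate buffer pH 7.4.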
AmpC det inh = Promiscuous and Specific Inhibitors of AmpC Beta-Lactamase (assay with detergent); Potency, µM (doses to about 28.7 µM), without a hit: at the highest dose activity change, negative = inhibition; 71,000 compounds, 0.09% hits; purified AmpC, nitrocefin hydrolysis with detergent; active = well fitted curve in the direction sought with a large enough effect; inconclusive = small, poorly fitted or top-dose-only effect; note: % is set by controls: 0 for no effect and ±100 for the full control effect
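E. coli AmpC (5.3 nM) in 20 mM phosphate pH 7.0 with 0.01% Triton X-100, preincubated 15 min RT with compound; nitrocefin (2 uL of 800 uM stock) hydrolysis followed by 480 nm absorbance every 20 s over 4 min.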
* marks the source's active call; other numbers are inactive results; ? = inconclusive; · = no result shown; ! = not active in a repeat; [ ] = another dose, or the depositor's remark. Unless noted, calls come from the whole dose curve. Potency is the fitted concentration of half-maximal effect.

SMILES	AmpC inh no det	Anthrax LT inh	SmPrx2 inh	AmpC det inh
CO[C@H]1COC(=O)C/C=C\[C@H](C)[C@H](OC)COC(=O)[C@@H](C)NC(=O)C/C=C\[C@@H]1C	·	6.1%[8 µM]	·	·
Cc1ccc(CCNC(=O)C2CCCN(S(=O)(=O)c3cnc[nH]3)C2)cc1 (configuration not stated)	2.2%	-1.0%	>57	5.1%
COc1cc2c(cc1O)CCN[C@H]2C	-4.0%	?	>57	-0.2%
CCC1CCCCN1CCCNC(=O)CC1Oc2ccccc2NC1=O (configuration not stated)	3.98µM*[single pt active]	-10.0%	>57	12.0%
CCCCNC(=O)c1ccc2nc(-c3ccco3)c(-c3ccco3)nc2c1	3.98µM*[single pt active]	-8.1%	>57	7.9%
COc1ccc(CCNC(=O)C2(C)CCC(=O)N2Cc2ccc3c(c2)OCO3)cc1OC (configuration not stated)	3.98µM*[single pt active]	-0.9%	>57	11.5%
CN1CCc2c(sc3c2C(=O)NC(c2cccc(OC(=O)c4cccs4)c2)N3)C1 (configuration not stated)	3.16µM*[single pt active]	?	>57	11.6%
CN(Cc1ccccc1)C(=O)CCC(=O)N(C)Cc1ccccc1	39.3%	-1.4%	·	-1.2%
CC(=O)O[C@@H]1CC[C@]2(C)[C@H]3CC[C@]4(C)[C@H](C[C@H]5CCCC[C@@]54C(C)=O)[C@@H]3CC(=O)[C@@]2(O)C1	22.8%	?	>57	-1.7%
Cc1ccc(C(=O)Cn2c3c(sc2=N)CCCC3)cc1	47.1%	15.8µM*	>57	-3.1%
COc1ccccc1N1CSC2=C(C#N)C(c3ccc(SC)cc3)CC(=O)N2C1 (configuration not stated)	2.51µM*	?	>57	10.8%
NS(=O)(=O)c1nc(S(=O)(=O)O)c2[nH]cnc2n1	-2.0%[5.75 µM]	?	>57	-1.4%[5.75 µM]
Cc1cc(NC(=O)c2noc3c2CCc2ccccc2-3)no1	3.98µM*[single pt active]	-1.0%	>57	9.1%
Cc1cc(NC(=O)CSc2ncnc3sc4c(c23)CCC(C)C4)no1 (configuration not stated)	5.01µM*	-1.4%	>57	-4.5%
COc1ccc(CCNc2nc(N3CCCCC3)nc(N3CCCCC3)n2)cc1OC	91.5%	6.31µM*	>57	-6.7%
C[C@H]1CC[C@]2(NC1)O[C@@H]1C[C@@H]3[C@@H]4CC=C5C[C@H](O)CC[C@@]5(C)[C@H]4CC[C@@]3(C)[C@H]1[C@@H]2C	-0.5%	18.3%	>57	-0.3%
COc1ccc(N(C)C(=O)c2ccc3snnc3c2)cc1	3.98µM*[single pt active]	-4.1%	>57	11.1%
O=C(/C=C\c1ccc(O)c(O)c1)O[C@H]1C[C@@](O)(C(=O)O)C[C@H](O)[C@@H]1O	4.2%	?	>57	-2.4%
CCOC(=O)N1CCN(c2c(NCCN3CCCCC3CC)c(=O)c2=O)CC1 (configuration not stated)	3.98µM*[single pt active]	-8.6%	>57	13.4%
CC[C@@H](CO)NC(=O)[C@H]1C=C2c3cccc4c3c(cn4C)C[C@H]2N(C)C1	30.7%	?	>57	-5.6%
CCOC(=O)C1CCN(c2c(N3CCCC(C(=O)OCC)C3)c(=O)c2=O)CC1 (configuration not stated)	15.0%	?	>57	4.4%
O=C(NCCc1ccccc1)C1CCCN(S(=O)(=O)c2cnc[nH]2)C1 (configuration not stated)	3.8%	-3.3%	>57	4.1%
COc1ccc(-c2cnc(SCC(=O)Nc3ccc4c(c3)OCO4)n2Cc2ccco2)cc1	-11.1%	?	>57	-3.2%
CCOC(=O)c1cc2c(=O)n(C)c3ccccc3c2s1	-2.5%	2.1%	>57	11.8%
COC(=O)[C@@H]1c2cc3c(c(O)c2[C@@H](O)C[C@]1(C)O)C(=O)c1c(O)cc2c(c1C3=O)O[C@H]1O[C@@]2(C)[C@@H](O)[C@H](N(C)C)[C@H]1O	-0.1%[5.75 µM]	-2.5%[8 µM]	>57	-6.0%[5.75 µM]
SMILES	AmpC inh no det	Anthrax LT inh	SmPrx2 inh	AmpC det inh
O=c1cc(-c2ccc(O)cc2)oc2cc(O)cc(O)c12	3.98µM*!	-17.1%	>57	5.9%
CC(=O)c1cccc(NC(=O)CC2Oc3ccc(C)cc3NC2=O)c1 (configuration not stated)	3.98µM*[single pt active]	-5.0%	>57	7.8%
CCOC(=O)N1CCC(NC(=O)CN2C(=O)CCSc3ccccc32)CC1	3.98µM*[single pt active]	3.8%	>57	11.3%
CCN(CC)c1cccc(O)c1	-20.6%	-2.6%	·	9.9%
O=c1c2c([nH]c3ccc(Br)cc13)CCCC2	-15.7%	3.4%	>57	-3.4%
N[C@H](Cn1ccc(=O)[nH]c1=O)C(=O)O	7.2%	-4.4%	>57	-4.0%
Cc1cc(C(=O)CSC(=S)SC(C)(C)C)ccc1Cl	-11.1%[5.75 µM]	?	>57	-3.1%[5.75 µM]
COc1ccc(C2CC(=O)c3cnc(NC(=O)c4ccccc4)nc3C2)cc1OC (configuration not stated)	3.98µM*[single pt active]	-24.8%	>57	9.5%
O=C(CSc1nnc(Cc2cc(=O)[nH]c(=O)[nH]2)n1-c1ccc(F)cc1)NC1CCCC1	3.98µM*[single pt active]	-2.1%	>57	3.1%
O=C1c2ccccc2C(Nc2ccc(S(=O)(=O)N3CCCCC3)cc2)N1c1ccccn1 (configuration not stated)	3.16µM*[single pt active]	?	>57	14.9%
C/C(CC/C(C)=N/O)=N/O	-11.0%[5.75 µM]	2.7%[8 µM]	>57	-0.1%[5.75 µM]
CCSc1nnc(NC(=O)c2ccc(Br)s2)s1	10µM*	·	>57	0.8%
N#CCCS(=O)(=O)c1nnnn1-c1ccccc1	0.5%	10µM*	?	-7.2%
O=C(CC1Oc2ccccc2NC1=O)NCc1ccccc1 (configuration not stated)	-3.0%	-9.6%	>57	4.8%
COc1ccc(-c2cc(CCCC(=O)NCCc3ccc(OC)cc3OC)no2)cc1	40.0%	·	>57	14.6%
CCCN[C@@H](C)C(=O)Nc1c(C)csc1C(=O)OC	-21.4%[12.8 µM]	-3.6%[3.58 µM]	>57	-1.4%[12.8 µM]
CCCC[C@@H]1C[C@H]1[C@@H](NP(=O)(c1ccccc1)c1ccccc1)c1ccccc1OC	7.7%	12.6µM*	·	14.6%
Cc1cc(Nc2cccc(F)c2)nc(-c2ccccc2O)n1	-18.4%	?	>57	12.5%
COc1ccc(OC2C=CC(c3ccccc3)OC2CO)c(C(C)(C)C)c1 (configuration not stated)	·	-19.4%[8 µM]	·	·
COc1ccccc1-c1cc(N)n(S(=O)(=O)c2ccc(F)c(C)c2)n1	20µM*[single pt active]	?	>57	8.2%
CCc1ccc(NC(=O)c2cc(CC(C)C)on2)cc1	3.98µM*[single pt active]	-29.1%	>57	12.3%
Nc1cccc(-c2nc3ccc(N)cc3s2)c1	3.6%	?	>57	-2.8%
O=C(c1ccc(Cl)cc1)c1ccccc1C(=O)N1CCOCC1	15.6%	-6.7%	>57	16.8%
COc1cccc(/C=C/C2=CC3(C)CC2(C)C(c2cccc(OC)c2)CC3=O)c1 (configuration not stated)	·	-23.7%[8 µM]	·	·
COc1nc(-c2ccccc2)cc(-c2ccc(OC)c(OC)c2)n1	120.5%	12.6µM*	·	-5.7%
Fc1ccc(C2CC(c3ccco3)n3ncnc3N2)cc1 (configuration not stated)	3.98µM*[single pt active]	-11.0%	>57	11.4%

Screens: PubChem, National Center for Advancing Translational Sciences (NCATS)
